Over roughly 81,000 sequences, “one-hybrid fitness for binding parS DNA” has its median near -0.17; the highest 2% begin near 0.51. Only a selection was taken, and the highest values are over-represented in it overall.
B1: Caulobacter ParB omega fusion; a variant is named by its letters at X, in order, B8GW30 (parent)
chain: MESVVVGEPGMSEGRRGLGRGLSALLGEVDAAPAQAPGEQLGGSREAPIEILQRNPDQPRRTFREEDLEDLSNSIREKGVLQPILVRPSPDTAGEYQIVAGERAWRAAQRAGLKTVPIMVRELDDLAVLEIGIIENVQRADLNVLEEALSYKVLMEKFERTQENIAQTIGKSXSHVANXMRLLXLPDEVQSYLVSGELTAXHARAIAAAADPVALAKQIIEGGLSVRETEALARKAPNLSAGKSKGGRPPRVKDTDTQALESDLSSVLGLDVSIDHRGSTGTLTITYATLEQLDDLCNRLTRGI

Variants of: B1
Assay: one-hybrid fitness for binding parS DNA (scaled: cognate 1, non-cognate 0); higher = stronger binding
Conditions: with parS DNA site
Method in brief: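 Bacterial one-hybrid selection in E. coli USO rpoZ- hisB- pyrF- with a HIS3 reporter carrying the site 19 bp from the promoter, screening Caulobacter ParB libraries with four specificity codons randomised (NNS). Cells grew 48 hours at 37°C on M9-minus-histidine plus 0.1 mM IPTG and 5 mM 3-AT. Plasmids before and after selection were Illumina-sequenced, three replicate libraries pooled, and variants under 10 reads dropped. Fitness is the log change in variant-to-wild-type read ratio, rescaled to cognate 1, non-cognate 0.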

Variant | one-hybrid fitness for binding parS DNA
ACEY | ≤ 0.2
KYCS | ≤ 0.2
TTLF | ≤ 0.2
SFCW | ≤ 0.2
HHQT | ≤ 0.2
SRMA | ≤ 0.2
QDSQ | ≤ 0.2
KLPC | ≤ 0.2
IKAG | ≤ 0.2
HGIV | ≤ 0.2
RHMR | ≤ 0.2
RAMT | 0.878
RAMP | ≤ 0.2
RAMN | 0.41
RHML | ≤ 0.2
RMMK | ≤ 0.2
RMMF | 0.247
RMMT | 0.874
RHMT | 0.87
MMTS | ≤ 0.2
SEPR | ≤ 0.2
ENLY | ≤ 0.2
PAVK | ≤ 0.2
IFRK | ≤ 0.2
PDML | ≤ 0.2

Variant | one-hybrid fitness for binding parS DNA
THSD | ≤ 0.2
RTCD | ≤ 0.2
RTCC | 0.959
RTQC | 0.974
RTDQ | ≤ 0.2
RTDC | 0.887
RTQP | ≤ 0.2
RTDK | ≤ 0.2
RTCN | 0.451
RTWR | 0.207
RTWC | 0.985
RTWM | 0.381
RTQN | 0.442
QNHE | ≤ 0.2
TINS | ≤ 0.2
DDHK | ≤ 0.2
RPGE | ≤ 0.2
IIHE | ≤ 0.2
QARI | ≤ 0.2
RTHF | 0.277
RTRR | ≤ 0.2
RTGK | ≤ 0.2
RTHC | 0.978
RTNP | ≤ 0.2
RTRC | 0.826

Variant | one-hybrid fitness for binding parS DNA
RTGQ | ≤ 0.2
RTGC | 0.955
RTNC | 0.914
RTNM | 0.301
NTRC | ≤ 0.2
RTHR | ≤ 0.2
TEQT | ≤ 0.2
PSDC | ≤ 0.2
TTIK | ≤ 0.2
QTTK | ≤ 0.2
EMYT | ≤ 0.2
YMPG | ≤ 0.2
QGVI | ≤ 0.2
THDM | ≤ 0.2
QTRR | ≤ 0.2
WHQG | ≤ 0.2
HQDG | ≤ 0.2
SMLR | ≤ 0.2
LTRA | ≤ 0.2
KPYW | ≤ 0.2
DMSV | ≤ 0.2
RTYC | 0.982
RTLP | ≤ 0.2
RTSP | ≤ 0.2
RTLH | 0.232

Variant | one-hybrid fitness for binding parS DNA
RTYN | 0.424
RTYH | 0.266
RTLC | 0.982
RTSH | ≤ 0.2
RTSC | 0.969
CTCV | ≤ 0.2
NAVT | ≤ 0.2
MEVR | ≤ 0.2
QGIP | ≤ 0.2
IPHS | ≤ 0.2
RSLS | 1.01
RSLN | 0.443
RPLS | ≤ 0.2
RCLH | 0.258
RSLD | ≤ 0.2
RCLS | 1.04
TPGP | ≤ 0.2
ASSQ | ≤ 0.2
LTSY | ≤ 0.2
PADA | ≤ 0.2
RMVS | 1.04
RMVN | 0.422

Reference: a collection of fitness landscapes (doi:10.1016/j.celrep.2020.107928)
